The results in this text go back to PubChem BioAssay (Tox21).

Results filed as inconclusive are left out. Activity calls are given as the source filed them. Calls come from the whole dose curve; as a rule, active = well fitted curve in the direction sought with a large enough effect in the repeat runs; inconclusive = weak or mixed curves; inactive = no such curve, though single readings can be large; an effect the other way counts as inactive or inconclusive.

Experiment [1] can be described thus: A CellTox Green Cytotoxicity Assay to monitor cytotoxicity in HEK293 cells - 32 hour (AID 1224881). Note: nearly all actives have a fitted effect of over 40% in size. Note: potency is the fitted concentration of half-maximal effect. The procedure, abridged:
(§1)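 Each value comes from one timepoint of a single continuous run in which HEK293 cells with CellTox Green were exposed to compound for up to 40 h at 37 C, dye fluorescence rising with cell death.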

Experiment [2] in a line: A CellTox Green Cytotoxicity Assay to monitor cytotoxicity in HepG2 cells - 0 hour (AID 1224882). Note: nearly all actives have a fitted effect of over 35% in size. The procedure, abridged:
(§2)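 Continuous culture of HepG2 cells with a membrane-impermeant DNA dye; rising fluorescence marks dead cells. Compound exposure lasted up to 40 h at 37 C, with reads every 8 h from 0 h.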

Experiment [3] can be described thus: A CellTox Green Cytotoxicity Assay to monitor cytotoxicity in HepG2 cells - 32 hour (AID 1224883). Note: nearly all actives have a fitted effect of over 50% in size. Note: potency is the fitted concentration of half-maximal effect. The procedure, abridged:
as §2

Experiment [4] in a line: A CellTox Green Cytotoxicity Assay to monitor cytotoxicity in HEK293 cells - 8 hour (AID 1224884). Note: nearly all actives have a fitted effect of over 35% in size. Note: potency is the fitted concentration of half-maximal effect. The procedure, abridged:
as §1

Experiment [5] can be described thus: qHTS RealTime-Glo MT Cell Viability Assay in HepG2 cells - 16 hour (AID 1224885). Note: nearly all actives have a fitted effect of over 50% in size. Note: potency is the fitted concentration of half-maximal effect. Put shortly: (§3)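 Cells + NanoLuc/prosubstrate dispensed (600 cells/well) → 5 h at 37 C/5% CO2 → compounds in DMSO transferred → 40 h incubation at 37 C, luminescence read at 0, 8, 16, 24, 32, 40 h.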
A general note: Quantitative high-throughput screening tests each substance at several concentrations.

A short description of experiment [6]: qHTS RealTime-Glo MT Cell Viability Assay in HEK293 cells - 24 hour (AID 1224886). Note: nearly all actives have a fitted effect of over 50% in size. Note: potency is the fitted concentration of half-maximal effect. The procedure, abridged:
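Tox21 10K qHTS, HEK293, 600 cells/well, RealTime-Glo reagent co-dispensed with cells; 5 h preincubation, compound by pintool, 37 C, luminescence at 0–40 h.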

Experiment [7] is described as follows: qHTS RealTime-Glo MT Cell Viability Assay in HEK293 cells - 8 hour (AID 1224887). Note: nearly all actives have a fitted effect of over 50% in size. Note: potency is the fitted concentration of half-maximal effect. Put shortly:
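qHTS format; HEK293 cells with NanoLuc/prosubstrate reagent, 37 C/5% CO2 for 5 h pre-dosing; compounds 23 nL in DMSO; luminescence at each time point reflects viable cells.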

Experiment [8] in a line: A CellTox Green Cytotoxicity Assay to monitor cytotoxicity in HEK293 cells - 16 hour (AID 1224888). Note: nearly all actives have a fitted effect of over 35% in size. Note: potency is the fitted concentration of half-maximal effect. Put shortly:
as §1

Experiment [9] is described as follows: qHTS RealTime-Glo MT Cell Viability Assay in HepG2 cells - 0 hour (AID 1224889). Note: nearly all actives have a fitted effect of over 50% in size. Note: potency is the fitted concentration of half-maximal effect. Put shortly:
as §3

A short description of experiment [10]: A CellTox Green Cytotoxicity Assay to monitor cytotoxicity in HepG2 cells - 8 hour (AID 1224890). Note: nearly all actives have a fitted effect of over 45% in size. Note: potency is the fitted concentration of half-maximal effect. The procedure, abridged:
as §2

Take `CCN(CC)C(=O)N[C@@H]1C=C2c3cccc4[nH]cc(c34)C[C@@H]2N(C)C1`: the Potency result in experiment [1], in experiment [2], in experiment [3], in [4], in experiment [5] and in experiment [6] was “inactive” throughout. The Potency entry in experiment [7], in [8], in experiment [9] and in [10] was “inactive” throughout.
Take `[O]=[Cr][O][Cr]=[O]`: the Potency result in experiment [1], in [2], in experiment [3], in experiment [4], in experiment [5] and in [6] was “inactive” throughout. Also, the Potency entry in experiment [7], in experiment [8], in [9] and in experiment [10] was “inactive” each time.
On to `CCCC[N+]1(C)CCCC1` (tested in a mixture with another compound), for which the Potency entry in experiment [1], in experiment [2], in experiment [3], in experiment [4], in [5] and in [6] was “inactive” each time. Moreover, the Potency result in experiment [7], in experiment [8], in experiment [9] and in experiment [10] was “inactive” in each case.
`CCCCN(CCCC)C(=S)[S-].CCCCN(CCCC)C(=S)[S-].[Ni+2]`: the Potency result in [1], in [2], in experiment [3], in experiment [4], in [5] and in [6] was “inactive” each time. Besides, the Potency result in [7], in [8], in [9] and in experiment [10] was “inactive” each time.
Take `CNC(C)(C)Cc1ccccc1`: the Potency result in experiment [1], in [2], in experiment [3], in experiment [4], in [5] and in experiment [6] was “inactive” throughout. The Potency result in experiment [7], in experiment [8], in [9] and in experiment [10] was “inactive” throughout.
On to `O=c1[nH]c2cc(Cl)ccc2n1C1CCNCC1`, for which the Potency result in experiment [1], in [2], in experiment [3], in experiment [4], in [5] and in [6] was “inactive” each time. Moreover, the Potency entry in experiment [7], in [8], in [9] and in experiment [10] was “inactive” each time.
Consider `ClCBr`, for which the Potency result in experiment [1], in [2], in [3], in [4], in [5] and in [6] was “inactive” each time. The Potency result in [7], in [8], in experiment [9] and in experiment [10] was “inactive” in each case.
With `O=S(=O)(O)F`, the Potency entry in [1], in experiment [2], in experiment [3], in experiment [4], in [5] and in experiment [6] was “inactive” in each case. In addition, the Potency entry in [7], in experiment [8], in experiment [9] and in experiment [10] was “inactive” each time.
For the molecule `CC(Cl)CCl` (stereo not given), the Potency result in experiment [1], in experiment [2], in experiment [3], in experiment [4], in [5] and in experiment [6] was “inactive” throughout. For the same molecule, the Potency result in [7], in experiment [8], in [9] and in [10] was “inactive” throughout.
As to `CCOC(=O)CCN(SN(C)C(=O)Oc1cccc2c1OC(C)(C)C2)C(C)C`, the Potency entry in [1], in experiment [2], in experiment [3], in [4], in experiment [5] and in [6] was “inactive” throughout. Besides, the Potency entry in experiment [7], in experiment [8], in experiment [9] and in experiment [10] was “inactive” each time.
On to `COC(=O)c1ccccc1S(=O)(=O)NC(=O)Nc1nc(C)nc(OC)n1`, for which the Potency result in experiment [1], in [2], in experiment [3], in experiment [4], in experiment [5] and in experiment [6] was “inactive” each time. Besides, the Potency entry in experiment [7], in experiment [8], in [9] and in experiment [10] was “inactive” throughout.
For `CC(=O)[O-].CC(=O)[O-].O.O.[Zn+2]`, the Potency entry in [1], in [2], in [3], in [4], in experiment [5] and in [6] was “inactive” throughout. The Potency entry in experiment [7], in experiment [8], in experiment [9] and in experiment [10] was “inactive” in each case.
As to `O=C(NC(=O)c1c(F)cccc1F)Nc1ccc(Oc2ccc(C(F)(F)F)cc2Cl)cc1F`, the Potency entry in experiment [1], in experiment [2], in [3], in experiment [4], in [5] and in experiment [8] was “inactive” throughout. For the same molecule, the Potency result in experiment [9] and in experiment [10] was “inactive” throughout. Also, in [6], the Potency is 24.5 µM (active).
As for `CCC(C)c1cccc(C(C)CC)c1O` (stereo not given), the Potency was 30.9 µM (active) in [1], 19.5 µM (active) in [3] and 19.5 µM (active) in [10]. Moreover, the Potency result in experiment [2], in [4], in experiment [5], in experiment [6], in experiment [7] and in experiment [9] was “inactive” throughout.
In the case of `Brc1ccc(Oc2ccc(Br)cc2Br)c(Br)c1`, the Potency entry in experiment [1], in [2], in experiment [3], in experiment [4], in experiment [5] and in experiment [8] was “inactive” throughout. The Potency result in experiment [9] and in [10] was “inactive” in each case. Besides, the Potency in [6] is 49 µM (active).
For the molecule `COC(=O)N(OC)c1ccccc1COc1ccn(-c2ccc(Cl)cc2)n1`, the Potency entry in [1], in [2], in experiment [3], in experiment [4], in [5] and in experiment [8] was “inactive” each time. Besides, the Potency entry in experiment [9] and in experiment [10] was “inactive” each time.
For `Clc1ccc(C(Cl)(Cl)Cl)cc1Cl`, the Potency in experiment [1] is 33.9 µM (active); in [3], 47.9 µM (active); in experiment [4], 42.7 µM (active); in [6], 33.9 µM (active); in experiment [7], 30.2 µM (active); in experiment [8], 38.1 µM (active). Also, the Potency in experiment [10] was 47.9 µM (active). The Potency result in experiment [2] and in [9] was “inactive” throughout.
Consider `Oc1cc(Cl)cc(Cl)c1`, for which, in [1], the Potency is 49.5 µM (active). The Potency entry in [2], in [3], in experiment [4], in experiment [5], in experiment [9] and in [10] was “inactive” throughout.
`CC(C)N(C(=O)SC/C(Cl)=C/Cl)C(C)C`: the Potency in experiment [1] was 39.2 µM (active). Further, the Potency entry in experiment [2], in experiment [3], in [4], in [5], in experiment [6] and in [8] was “inactive” each time. In addition, the Potency result in [9] and in experiment [10] was “inactive” throughout.
In the case of `CC(=O)[O][Pb]([c]1ccccc1)([c]1ccccc1)[c]1ccccc1`, the Potency was 3.09 µM (active) in experiment [1]; 0.871 µM (active) in experiment [3]; 11 µM (active) in [4]; 1.55 µM (active) in experiment [5]; 0.436 µM (active) in experiment [6]; 3.47 µM (active) in experiment [7]. Also, the Potency is 4.9 µM (active) in experiment [8] and 3.89 µM (active) in experiment [10]. In addition, in experiment [2], the Potency entry was “inactive”.
For `N#CC(C#N)=NNc1cccc(Cl)c1`, the Potency result in experiment [1], in experiment [2], in [4], in [7], in experiment [8] and in experiment [10] was “inactive” throughout. Moreover, the Potency in experiment [3] was 13.8 µM (active); in experiment [6], 5.49 µM (active); in experiment [9], 24.5 µM (active).
As for `CSC(=O)c1c(C(F)F)nc(C(F)(F)F)c(C(=O)SC)c1CC(C)C`, the Potency result in experiment [1], in experiment [2], in [3], in experiment [4], in [5] and in [7] was “inactive” throughout. For the same molecule, the Potency entry in experiment [8], in experiment [9] and in [10] was “inactive” each time.
For `N#CCCl`, the Potency entry in experiment [1], in [2], in experiment [3], in experiment [4], in experiment [5] and in experiment [7] was “inactive” each time. Besides, the Potency result in [8], in [9] and in [10] was “inactive” throughout.
In the case of `COc1ccc(Cc2nccc3cc(OC)c(OC)cc23)cc1OC`, the Potency entry in experiment [1], in [2], in experiment [3], in [4], in experiment [8] and in [9] was “inactive” each time. For the same molecule, the Potency entry in experiment [10] was “inactive”. Also, the Potency in experiment [6] and in [7] was 4.77 µM (active) each time.
